PubChem BioAssay AID1159580 (chemical genetic matrix, 2015)
Among all 5,500 compounds or so, about 2,000 (36%) were called active. About 18% were inconclusive and are not listed. Rule as the data show it: active = normalized growth mostly below about 0.91 (no sharp cut-off); inconclusive = no clear call, values can overlap the other calls; inactive = mostly above about 0.92. The list shows a part of the results.

Test: chemical genetic growth profiling, strain panel (AID 1159580);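 also: tested at 20 µM; growth read once vehicle control cultures reached saturation at 30 °C; 1 = growth at the plate median or of vehicle wells; lower values mean less growth of the strain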
Details: S. cerevisiae deletion strains, growth OD
[1] = locus YDL101C, strain DUN1, stronger effect = lower value
[2] = locus YHR030C, strain SLT2, stronger effect = lower value

Measured: normalized growth

Clc1cc(Cl)cc(C=NCc2ccccc2)c1
active: locus YDL214C, strain PRR2, stronger effect = lower value 0.665 | locus YDR477W, strain SNF1, stronger effect = lower value 0.621 | locus YER123W, strain YCK3, stronger effect = lower value 0.364 | locus YER133W, strain GLC7, stronger effect = lower value 0.625 | locus YFR019W, strain FAB1, stronger effect = lower value 0.501 | locus YGR040W, strain KSS1, stronger effect = lower value 0.681 | locus YGR092W, strain DBF2, stronger effect = lower value 0.222 | [2] 0.322 | locus YHR079C, strain IRE1, stronger effect = lower value 0.27 | locus YJL095W, strain BCK1, stronger effect = lower value 0.375 | locus YJL157C, strain FAR1, stronger effect = lower value 0.458 | locus YJR066W, strain TOR1 (second series), stronger effect = lower value 0.585 | locus YJR066W, strain TOR1, stronger effect = lower value 0.433 | locus YKL048C, strain ELM1, stronger effect = lower value 0.722 | locus YKL067W, strain YNK1, stronger effect = lower value 0.58 | locus YKL101W, strain HSL1, stronger effect = lower value 0.692 | locus YKL203C, strain TOR2, stronger effect = lower value 0.691 | locus YLR113W, strain HOG1, stronger effect = lower value 0.375 | locus YLR133W, strain CKI1, stronger effect = lower value 0.525 | locus YLR403W, strain SFP1, stronger effect = lower value 0.479 | locus YML070W, strain DAK1, stronger effect = lower value 0.428 | locus YMR205C, strain PFK2 (second series), stronger effect = lower value 0.652 | locus YNL020C, strain ARK1, stronger effect = lower value 0.452 | locus YNL183C, strain NPR1, stronger effect = lower value 0.549 | locus YNL307C, strain MCK1 (second series), stronger effect = lower value 0.489 | locus YOL136C, strain PFK27, stronger effect = lower value 0.328 | locus YOR061W, strain CKA2, stronger effect = lower value 0.441 | locus YOR231W, strain MKK1, stronger effect = lower value 0.364 | locus YPL031C, strain PHO85, stronger effect = lower value 0.589 | locus YPL153C, strain RAD53, stronger effect = lower value 0.534 | locus YPL204W, strain HRR25, stronger effect = lower value 0.489 | locus YPL256C, strain CLN2, stronger effect = lower value 0.303
inactive: locus YAR019C, strain CDC15, stronger effect = lower value 0.958 | locus YBL105C, strain PKC1, stronger effect = lower value 0.946 | locus YBR135W, strain CKS1, stronger effect = lower value 0.961 | locus YBR136W, strain MEC1, stronger effect = lower value 0.957 | locus YBR160W, strain CDC28, stronger effect = lower value 0.955 | locus YDL017W, strain CDC7, stronger effect = lower value 0.951 | locus YDL028C, strain MPS1, stronger effect = lower value 0.958 | [1] 0.964 | locus YDL108W, strain KIN28, stronger effect = lower value 0.964 | locus YDL132W, strain cdc53, stronger effect = lower value 0.959 | locus YDR052C, strain DBF4, stronger effect = lower value 0.957 | locus YDR054C, strain cdc34, stronger effect = lower value 0.95 | locus YDR226W, strain ADK1, stronger effect = lower value 0.957 | locus YFL009W, strain cdc4, stronger effect = lower value 0.961 | locus YFL029C, strain CAK1, stronger effect = lower value 0.961 | locus YFR003C, strain YPI1, stronger effect = lower value 0.95 | locus YFR028C, strain CDC14, stronger effect = lower value 0.967 | locus YGR052W, strain FMP48, stronger effect = lower value 0.627 | locus YHR082C, strain KSP1, stronger effect = lower value 0.616 | locus YHR205W, strain SCH9, stronger effect = lower value 0.621 | locus YIL147C, strain SLN1, stronger effect = lower value 0.947 | locus YJL128C, strain PBS2, stronger effect = lower value 0.93 | locus YJR016C, strain ILV3, stronger effect = lower value 0.961 | locus YKL193C, strain SDS22, stronger effect = lower value 0.956 | locus YMR001C, strain CDC5, stronger effect = lower value 0.947 | locus YMR277W, strain FCP1, stronger effect = lower value 0.966 | locus YNL006W, strain LST8, stronger effect = lower value 0.95 | locus YNL161W, strain CBK1, stronger effect = lower value 0.95 | locus YNL207W, strain RIO2, stronger effect = lower value 0.963 | locus YNL222W, strain SSU72, stronger effect = lower value 0.963 | locus YOL078W, strain AVO1, stronger effect = lower value 0.965 | locus YOR119C, strain RIO1, stronger effect = lower value 0.744 | locus YOR329C, strain SCD5, stronger effect = lower value 0.946 | locus YPL209C, strain IPL1, stronger effect = lower value 0.957 | locus YPR025C, strain CCL1, stronger effect = lower value 0.953 | locus YPR106W, strain ISR1, stronger effect = lower value 0.959 | locus YPR111W, strain DBF20, stronger effect = lower value 0.957 | strain NNK1, stronger effect = lower value 0.959 | strain TSCII, stronger effect = lower value 0.954

O=C1c2ccccc2C2(c3ccccc3)NCCN12 (stereo not drawn)
inactive: locus YAL013W, strain DEP1, stronger effect = lower value 1 | locus YBR229C, strain ROT2, stronger effect = lower value 1.01 | locus YCL061C, strain MRC1, stronger effect = lower value 0.987 | [1] 0.982 | locus YDR150W, strain NUM1, stronger effect = lower value 0.989 | locus YEL061C, strain CIN8, stronger effect = lower value 1.02 | locus YGR078C, strain PAC10, stronger effect = lower value 1.01 | [2] 0.972 | locus YHR087W, strain rtc3, stronger effect = lower value 0.993 | locus YJL187C, strain SWE1, stronger effect = lower value 0.997 | locus YJR043C, strain POL32, stronger effect = lower value 0.956 | locus YJR075W, strain HOC1, stronger effect = lower value 1.01 | locus YLR039C, strain RIC1, stronger effect = lower value 0.976 | locus YLR058C, strain SHM2 (second series), stronger effect = lower value 0.997 | locus YLR085C, strain ARP6, stronger effect = lower value 1.04 | locus YLR262C, strain YPT6, stronger effect = lower value 0.968 | locus YML094W, strain GIM5, stronger effect = lower value 1.04 | locus YMR219W, strain ESC1, stronger effect = lower value 1 | locus YMR263W, strain SAP30, stronger effect = lower value 1.01 | locus YNL128W, strain TEP1, stronger effect = lower value 0.983 | locus YNL153C, strain GIM3, stronger effect = lower value 1.01 | locus YNL298W, strain CLA4 (second series), stronger effect = lower value 0.995 | locus YNL322C, strain KRE1, stronger effect = lower value 0.996 | locus YNR030W, strain Alg12, stronger effect = lower value 0.982 | locus YPL055C, strain LGE1, stronger effect = lower value 1.04 | locus YPL241C, strain CIN2, stronger effect = lower value 1.02 | locus YPR135W, strain CTF4, stronger effect = lower value 0.957
